Among the data in PubChem BioAssay AID630 (Emory University Molecular Libraries Screening Center, 2007) are inhibition values, retold here.

The structures appear in SMILES notation. The campaign covered roughly 88,000 compounds. About 260 (0.3%) were called active. Only a selection was taken, and actives are over-represented in it overall. A number with no mark means an inactive call.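 Rule for the calls: active = compounds that reduce the energy-transfer binding signal between the protein and its labelled peptide by more than half; inactive = the rest.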

Chain of Mothers against decapentaplegic homolog 3 (Homo sapiens) (P84022 whole entry, looked up): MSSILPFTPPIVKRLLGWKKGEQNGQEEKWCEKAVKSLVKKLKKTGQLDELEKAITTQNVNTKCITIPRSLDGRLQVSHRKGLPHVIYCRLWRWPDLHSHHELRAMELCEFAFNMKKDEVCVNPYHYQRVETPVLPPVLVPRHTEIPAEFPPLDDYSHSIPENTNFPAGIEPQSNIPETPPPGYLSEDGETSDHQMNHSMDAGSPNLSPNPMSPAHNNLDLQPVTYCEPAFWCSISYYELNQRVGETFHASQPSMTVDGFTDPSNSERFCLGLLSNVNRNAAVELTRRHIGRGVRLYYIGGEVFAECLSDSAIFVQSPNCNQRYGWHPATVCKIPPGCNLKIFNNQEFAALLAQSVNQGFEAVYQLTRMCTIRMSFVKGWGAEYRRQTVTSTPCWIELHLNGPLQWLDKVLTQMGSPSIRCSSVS

The test has as its target Mothers against decapentaplegic homolog 3 (Homo sapiens) (UniProt P84022). Kind of test: Smad3/FoxH1 peptide binding inhibitors, primary screen, biochemical, TR-FRET (AID 630).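 Note: 0% = Smad3 plus labelled peptide maximal FRET and 100% = peptide-only background.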 The settings on record: TR-FRET Smad3/Dy647-FoxH1 peptide binding, europium anti-His; at 25 µM; hits give high values.
As for `COc1ccccc1CNS(=O)(=O)c1ccc(C)cc1`, the inhibition was 9.13%.
Next, `O=C(COc1ccccc1)Nc1nonc1NC(=O)COc1ccccc1`: 8.67%.
Consider `O=C1CSC(c2ccc(Cl)cc2)N1` (stereo unspecified), for which the inhibition was 13.1%.
Take `O=C(c1ccco1)N1CCN(C(=O)C2CCCN(S(=O)(=O)c3cccc4nsnc34)C2)CC1` (stereo unspecified): the inhibition is -9.4%.
With `COC(=O)c1ccc(NC(=O)c2ccco2)cc1`, the inhibition was 66.7% [fluorescence artefact?] (active).
Regarding `CCN1C(=O)C(CC(=O)Nc2cc(C)ccc2C)SC1=Nc1ccc(S(N)(=O)=O)cc1` (stereo unspecified), the inhibition was -12.6%.
As to `c1ccc(CC2CCN(c3nc4ccccc4n4cnnc34)CC2)cc1`, the inhibition was -10%.
With `Cc1cccc(C)c1NC(=O)CSc1nnc(-c2ccccc2)n1Cc1ccc2c(c1)OCO2`, the inhibition is 14.3%.
`NC1=NC(=O)C2(COC(c3ccccc3Cl)OC2)S1` (stereo unspecified): the inhibition is 8.22%.
Then `Cc1oc(-c2ccccc2Cl)[n+]([O-])c1C`, with 2.52%; and `COC(=O)c1ccc(NC(=O)C23CC4CC(C2)CC(n2cnc(Cl)n2)(C4)C3)cc1`, with 4.51%; and `O=C(CSCc1ccc(Cl)cc1)N1CCCCC1`, with -8.93%.
Regarding `CCN(CC)Cc1cc(C(C)=O)ccc1O`, the inhibition is -9.81%.
In the case of `Cc1cccc(NC(=O)/C(=C\c2ccco2)NC(=O)c2ccccc2)c1`, the inhibition is -5.56%.
`CC(C)Nc1ncnc2c1nnn2Cc1ccccc1`: the inhibition was -8.78%.
Take `CCC1CCCCN1CCCNC(=O)C1CCC(Cn2c(=O)[nH]c3ccccc3c2=O)CC1` (stereo unspecified): the inhibition is 14.2%.
With `CC(C)OC(=O)c1c(NC(=O)c2ccco2)sc2c1CCCC2`, the inhibition is -1.98%.
`COc1ccc(C(C)=O)cc1CN1C(=O)NC2(CCCCC2C)C1=O` (stereo unspecified): the inhibition is 3.22%.
As to `CCOc1ccc(NC(=O)C2CCCN(C(=O)Nc3ccccc3)C2)cc1` (stereo unspecified), the inhibition is 10.5%.
Consider `CC1=CC(=O)C=CC1(C)C(Cl)(Cl)Cl` (stereo unspecified), for which the inhibition is -10.9%.
Regarding `OCCNc1nc2ccccc2[nH]1`, the inhibition was 3.77%.
In the case of `CCCCN1C(=O)CC(N2CCOCC2)C1=O` (stereo unspecified), the inhibition was -0.67%.
Then `Cc1oc2nc(SCC(=O)Nc3ccc(S(N)(=O)=O)cc3)nc(NC(=O)c3ccccc3)c2c1C`, with -117%.
Turning to `CCOC(=O)C(C)n1cnc2sc(C)c(C)c2c1=O` (stereo unspecified), the inhibition was 5.75%.
Take `C=CCN(C(=O)Cn1ncc2c1-c1cc(C)ccc1OC2)c1ccccc1`: the inhibition was -12.8%.
Take `CC1(C)CC(=O)C=C(N2CCCC2)C1`: the inhibition was -13.5%.
As to `Cc1cc(C)c(S(=O)(=O)N2C=CC(C(F)(F)F)=NCC2)c(C)c1`, the inhibition was -6.95%.
`C=C(C)CNC(=S)/N=c1\scc(C)n1CC`: the inhibition was 91.6% (active).
Regarding `Cc1ccccc1-n1c(C)cc(/C=C2\NC(=O)NC2=O)c1C`, the inhibition was 10.8%.
As for `CCOC(=O)c1c(NC(=O)CCl)sc(C(=O)N(CC)CC)c1C`, the inhibition was 14.1%.
With `Cc1ccccc1CSCCNC(=O)c1ccc(Cl)c(S(=O)(=O)N2CCOCC2)c1`, the inhibition was 4.77%.
Then `CC(C)Oc1ccc(Oc2ccc(C(F)(F)F)cn2)cc1`, with 0.6%; and `O=C(Nc1ccc2c(c1)OCCO2)C(c1ccc(F)cc1)N1CCCCC1` (stereo unspecified), with -0.28%; and `OC(COc1ccc2ccccc2c1)Cn1cncn1` (stereo unspecified), with 6.06%.
`COc1ccc(S(=O)(=O)N2CCOCC2)c(C)c1C`: the inhibition was 15.3%.
`O=C(O)c1ccc(C(=O)c2ccccc2C(=O)O)cc1C(=O)O`: the inhibition is 63.5% (active).
For `Cc1cc(NC(=O)CS(=O)(=O)c2cn(C)c3ccccc23)no1`, the inhibition was -0.74%.
Turning to `O=C(O)c1ccc(C(=O)O)c2c(C(=O)O)ccc(C(=O)O)c12`, the inhibition is -1.5%.
Next, `Cc1ccc(-c2noc(CSc3nnc(-c4cccs4)n3C)n2)cc1`: -3.4%; `CCOc1cc2[nH]c(=S)n(Cc3ccc(C(=O)NCCOC)cc3)c(=O)c2cc1OCC`: -0.98%; `Cc1ccc(C)c(N2C(=O)CS/C2=N\NC(=O)c2ccccc2Cl)c1`: 3.21%.
Take `CCOc1c(Cl)cc(/C=N/O)cc1OC`: the inhibition was 5.66%.
Take `Cc1c(O)c(Br)c(C)c(O)c1Br` (tested in a mixture with another compound): the inhibition was 94% (active).
`COc1ccc(NC(=S)N2N=CCC2c2ccccc2)cc1` (stereo unspecified): the inhibition is -1.54%.
`Cc1ccc(/C=N/NC(=O)Cn2nc(C)c(Br)c2C)o1`: the inhibition is 21.4%.
As for `COc1ccc(C(=O)OCC(=O)NCC2CCCCC2)cc1S(=O)(=O)N1CCCc2ccccc21`, the inhibition is 0.19%.
Take `Cc1nn(-c2ncc(C(F)(F)F)cc2Cl)c(=O)n1-c1ccccc1`: the inhibition was 9.91%.
As to `Cc1c(CCO)c(=O)n(-c2ccccc2)n1S(=O)(=O)c1ccc(F)cc1`, the inhibition was -23.9%.
Then `Cc1nnc(SCc2nc3ccccc3nc2C)s1`, with 1.94%.
As to `CCOC(=O)CN(Cc1ccc(OC)c(OC)c1)S(=O)(=O)c1ccc(OC)cc1`, the inhibition was 3.33%.
Consider `Cn1nc(-c2ccccc2)c(CSc2cccc(Cl)c2)c1Cl`, for which the inhibition is -0.19%.
Take `O=C(NC1(C(F)(F)F)NC(=O)N(Cc2cccnc2)C1=O)c1ccccc1Cl` (stereo unspecified): the inhibition was 40.1%.
For `Cc1cc(N/C=C\C(=O)c2ccc(Cl)c(Cl)c2)no1`, the inhibition was -20.1%.
For the compound `CCCCOc1ccc(N(CC(=O)NCC2CCCO2)C(=O)CCC(=O)Nc2cc(C)ccn2)cc1` (stereo unspecified), the inhibition was 2.38%.
As for `O=C(NCCCCCCNC(=O)NCc1ccco1)NCc1ccco1`, the inhibition is 10.3%.
`Cc1ccc(C2NC(=S)NC3=C2N2CCC3CC2)cc1` (stereo unspecified): the inhibition was 2.12%.
Next, `CC(=O)Nc1ccc(OCC(O)CN2CCN(c3ccccc3Cl)CC2)cc1` (stereo unspecified): 4.39%; `Cc1cc2cc(CNC(=O)c3cccs3)ccc2[nH]1`: 4.85%; `Oc1c(Br)cc(CN(Cc2cc(Br)c(O)c(Br)c2)C2CCCCC2)cc1Br`: 98.7% (active).
For `O=C(Nc1cccc2ccccc12)N1CCN(Cc2ccc3c(c2)OCO3)CC1`, the inhibition was 8.91%.
Then `O=C(c1cc2sccc2n1Cc1ccc(F)cc1)N1CCc2ccccc21`, with 4.44%; and `O=C(O)CCCCc1nc2ccccc2s1`, with -2.94%.
Next, `CC1CCN(C(=O)c2cc3nc(C4CC4)cc(C(F)(F)F)n3n2)CC1`: 6.46%; `Cc1cccc(C(=O)Nc2ccccc2N2CCN(c3ccc(F)cc3)CC2)c1`: 3.31%.
For `CC(=O)C1=C(C)NC(C)=C(C(C)=O)C1c1cn(-c2ccccc2)nc1-c1cccs1`, the inhibition was -6.06%.
As to `Cc1cccn2c(=O)c(/C=C(\C#N)S(=O)(=O)c3ccc(Cl)cc3)c(N3CCC(C(N)=O)CC3)nc12`, the inhibition was 0.22%.
On to `COCCOCCn1cnc2ccccc21`, for which the inhibition was 8.15%.
Next, `C=CCC(NCc1ccco1)c1ccc(OC)cc1` (stereo unspecified): 2.67%.
Consider `Cn1cnc([N+](=O)[O-])c1Nc1ccccc1O`, for which the inhibition was -0.46%.
As to `COC(=O)c1nc(NC(=O)c2ccccc2)n[nH]1`, the inhibition was 1.94%.
Regarding `CCCNC(=O)N1CCN(C(=O)NCCC)CC1`, the inhibition is 0.05%.
Turning to `Cc1noc(COc2ccccc2OCc2onc(C)c2Cl)c1Cl`, the inhibition was -10.7%.
As for `CC(C)CNC(=S)NNC(=O)c1nn(C)cc1Cl`, the inhibition is 3.44%.
Next, `CCOC(=O)NC(C(F)(F)F)(C(F)(F)F)P(=O)(c1ccccc1)c1ccccc1`: 6.78%; `CC(=NCc1ccco1)c1c(C(F)(F)F)[nH]n(-c2nc3ccccc3s2)c1=O`: 3.18%; `CC1(CC(=O)O)O[C@@H]2CCCCC[C@H]2O1` (tested in a mixture with another compound): 14%.
Take `CC(NC(=O)C1CCC(CNc2c(N3CCOCC3)c(=O)c2=O)CC1)c1ccccc1` (stereo unspecified): the inhibition was -2.58%.
On to `COC(=O)c1ccccc1Sc1c(/C=N/OCc2ccc(Cl)cc2)c(C(F)(F)F)nn1C`, for which the inhibition is 1.08%.
On to `c1ccc(C(c2ccccc2)N2CCN(Cc3nnnn3C3CCCCC3)CC2)cc1`, for which the inhibition is -7.75%.
Turning to `CCCn1c(C)cc(C(=O)COC(=O)c2c(C)nn(-c3ccccc3)c2C)c1C`, the inhibition was -7.34%.
`O=C(c1ccc(O)cc1)c1ccc(C(=O)O)c(C(=O)O)c1`: the inhibition was -7.32%.
As to `Cc1ccc(-n2ccc(=O)c(C(=O)O)n2)cc1`, the inhibition was 0.02%.
`Cn1c2c(c(=O)n(C)c1=O)C(c1cccc([N+](=O)[O-])c1)Nc1ccccc1O2` (stereo unspecified): the inhibition is -10.5%.
Take `CCOc1ccc(CN(Cc2ccco2)S(=O)(=O)c2ccc(-n3cnnn3)c(OC)c2)cc1`: the inhibition is -8.78%.
With `C=CCO/N=C(\C)c1c(O)c(C)c(-c2ccccc2)n(-c2ccccc2)c1=O`, the inhibition was 0.29%.
Next, `Nn1c(Cc2cccc3ccccc23)nnc1SCC(=O)N1CC(=O)Nc2ccccc21`: -9.99%; `CCc1c(O)cc2n(c1=O)-c1ccccc1C2(C)C`: 7.56%; `COc1ccc(-c2nn(-c3ccccc3)cc2C(=O)Nc2nccs2)cc1OC`: -5%.
Next, `Cc1ccc(-c2cc(C(=O)NCC3CCCO3)c3ccccc3n2)o1` (stereo unspecified): 0.54%.
`COC(=O)c1cc(NC(=O)CC2C(=O)NCCN2C(=O)c2ccc(F)cc2)cc(C(=O)OC)c1` (stereo unspecified): the inhibition was -2.76%.
As to `CNC(=O)c1nnc(Cc2ccc(Cl)cc2)o1`, the inhibition is -6.06%.
Then `COC(=O)C1=C(C)Nc2ncnn2C1c1cccnc1` (stereo unspecified), with -10.7%; and `FC(F)(F)c1cnc(Oc2ccccc2-c2nnc(-c3ccc(Cl)cc3)o2)c(Cl)c1`, with 6.7%.
Consider `CC(=O)C1=C(C)NC(=O)NC1c1cc(Br)ccc1OCC#N` (stereo unspecified), for which the inhibition was 5.31%.
With `C/C(N[O-])=C(\C)[N+]([O-])=[Co].CC(=N\[O-])/C(C)=N/[O-].[CH2-]CCN1CCOCC1.c1ccncc1`, the inhibition was 25%.
Consider `O=C(O)c1c(Br)c(Br)c(Br)c(Br)c1C1c2ccc(O)cc2Oc2cc(O)ccc21`, for which the inhibition is 93.1% (active).

What is called inhibition is the drop in the measured response relative to a control, in per cent.
